ATXN viability – reduces viability in counter-screen for ATXN expression inhibitors. Potency, µM (series often up to 56.7 µM), actives largely listed as cytotoxic. 400,000 compounds, 0.49% hits. S2 cells (HEK-293 line with an ATXN2-luciferase reporter) viability, CellTiter-Fluor protease fluorescence, 24 h; also: nearly all actives have a fitted effect of over 40% in size
TGFb inhibitor – inhibitors of TGF-b signaling; HepG2 CAGA-GFP TGF-b/SMAD3 reporter, GFP fluorescence, 18 h; TGF-beta stimulated, 500 pg/mL final; Potency, µM (doses to about 46.1 µM), for the others: top-dose activity, negative = inhibition, actives largely listed as inhibitors; 410,000 compounds, 1.2% hits; also: % is scaled to controls: 0 for no effect and ±100 for the full control effect; nearly all actives have a fitted effect of over 65% in size
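Inhibition of TGF-beta-driven CAGA-GFP reporter expression in HEPG2 cells is measured by cellular GFP fluorescence after 18 h stimulation with 500 pg/mL recombinant TGF-beta in 1% FBS medium at 37 degrees C.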
HepG2 tox – counter-screen for TGF-b inhibitors: cytotoxicity in HepG2 cells; 410,000 compounds, 0.76% hits; HepG2 CAGA-GFP viability, ATP luminescence, 18 h; Potency, µM (titrated, usually from 46.1 µM), inactives show at the top dose activity change, negative = cytotoxicity, most hits filed as cytotoxic
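CellTiter-Glo luminescence gave cytotoxicity after 18 hours at 37 degrees C. The cells were HepG2 CAGA-GFP in 1% FBS DMEM, stimulated with 500 pg/mL TGF-beta after compound addition. %Activity was normalised to no-cell wells (complete cell-killing) and DMSO (no toxicity), and curves were fitted and classified.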
ATXN2 expr inh – ATXN2 expression inhibition; 360,000 compounds, 0.72% hits; HEK-293 ATXN2-luciferase reporter, luminescence, 24 h; AID 1745845; Potency, µM (series often up to 57 µM), without a hit: at the top dose activity change, negative = inhibition, actives largely listed as inhibitors; also: % is scaled to controls: 0 for no effect and ±100 for the full control effect; nearly all actives have a fitted effect of over 55% in size
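qHTS (up to 57 uM final) was run with 24 h compound exposure of reporter cells at 37 °C. Each well was multiplexed: SteadyGlo luminescence measured ATXN2-luciferase expression after a fluorogenic Gly-Phe-AFC viability readout (25 uM final).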
DT40 TDP1 CPT – DT40-hTDP1 cell growth loss with CPT; chicken DT40 Tdp1-/-;hTDP1 cells + 20 nM CPT, ATP luminescence, 48 h; Potency, µM (top dose mostly 46.2 µM), inactives show top-dose activity change, negative = growth inhibition, actives largely listed as inhibitors; 420,000 compounds, 12% hits; also: % is scaled to controls: 0 for no effect and ±100 for the full control effect; nearly all actives have a fitted effect of over 55% in size
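Chicken DT40 Tdp1-/- cells stably complemented with human TDP1 were seeded at 400 cells/well in medium containing 20 nM camptothecin, exposed to pin-transferred compounds, and grown at 37 °C for at least 48 hr. Viability was read as ATP luminescence.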
TDP1 cell noCPT – qHTS for Inhibitors of human tyrosyl-DNA phosphodiesterase 1 (TDP1): qHTS in cells in absence of CPT | DT40 Tdp1-/- hTDP1 cells, no CPT, ATP luminescence, 48 h | Potency, µM (highest dose often 46.2 µM), inactives show top-dose activity change, negative = growth inhibition, usual class: inhibitors | 420,000 compounds, 15% hits; also: % is scaled to controls: 0 for no effect and ±100 for the full control effect; nearly all actives have a fitted effect of over 55% in size
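Seeded 400 DT40-hTDP1 cells/well (vehicle DMSO, no 20 nM CPT); pinned compounds; ≥48 hr at 37 °C; CellTiter-Glo luminescence as viability measure.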
* = called active by the depositor; i = inactive; ? = inconclusive; . = no result shown. Shown are actives, neighbours in structure and some others; about 17% of the full set was active somewhere. Calls follow the shape of the dose curve; as a rule, active = well fitted curve in the direction sought with a large enough effect; inconclusive = small, poorly fitted or top-dose-only effect, or another doubt; inactive = no such curve, though single readings can be large; an effect the other way counts as inactive or inconclusive. Potency is read from the fitted curve at half-maximal effect.

SMILES	ATXN viability	TGFb inhibitor	HepG2 tox	ATXN2 expr inh	DT40 TDP1 CPT	TDP1 cell noCPT
O=C1[C@H](Cc2ccccc2)NC/C=C\C[C@@H](c2ccco2)N1Cc1ccccc1	.	?	-19%	.	?	14µM*
COc1cccc2c1cc1c(=O)n(CC(=O)N3CCN(c4cccc(C)c4)C(C)C3)nc(C)n12 (centres undefined)	.	-1%	-1%	.	-22%	4%
Cc1cc(C)cc(C(=O)NCC(c2ccc(N(C)C)cc2)N2CCCC2)c1 (centres undefined)	.	-37%	-48%	.	15µM*	16µM*
CCCN(Cc1cccs1)C(=O)Nc1ccc(Br)c(C)c1	.	11µM*	-28%	.	?	?
CCOC(=O)c1ccc(NS(=O)(=O)c2ccc(Br)s2)cc1	i	-4%	7%	-13%	-17%	-28%
CCN(C(=O)CSc1nc2n[nH]c(C)c2c(=N)n1-c1ccc(Cl)c(C)c1)c1cccc(C)c1	?	-28%	-24%	.	18µM*	21µM*
Cn1c(=O)c2c(nc(SCc3cccnc3)n2Cc2ccc(F)cc2)n(C)c1=O	i	5%	-7%	-15%	21µM*	23µM*
CCCCN1C(=O)C(=O)c2cc(Cl)ccc21	?	13µM*	-86%	?	1µM*	0.82µM*
CC1CN(C(=S)NC(=O)C2CCCCC2)CC(C)O1 (centres undefined)	i	4%	4%	-1%	-5%	0%
O=C(Nc1ccc(Cl)cc1C(F)(F)F)c1ccccc1	i	?	-11%	-2%	-8%	-8%
O=C(NCC(c1ccco1)N1CCc2ccccc2C1)c1ccc(Cl)c([N+](=O)[O-])c1 (centres undefined)	i	?	-2%	-14%	?	?
O=C1CC(Cc2ccc(Cl)cc2)C(=O)N1c1ccncc1 (centres undefined)	i	?	-14%	-1%	-22%	-17%
Cc1cc(C)n(CC(=O)c2ccc(Cl)cc2)n1	i	-31%	-24%	-2%	12%	8%
Cc1ccc2nc(/C=C/c3ccc(N(C)C)cc3)ccc2c1	.	14%	-24%	.	13µM*	13µM*
Cc1cc(Nc2cccc([N+](=O)[O-])c2)c2ccccc2n1	i	-15%	-20%	-12%	?	?
COc1ccc(CCNS(=O)(=O)c2ccc3c(c2)CC(C)N3C(=O)C2CCC2)cc1OC (centres undefined)	i	-22%	-6%	-2%	?	13µM*
CC(CNC(=O)CCC(=O)N1CCOc2ccccc21)c1ccccc1 (centres undefined)	i	0%	-4%	-13%	?	-26%
CSc1nc(Cl)cc(Nc2ccc(O)cc2)n1	?	?	-8%	-13%	?	?
COc1ccc(N/N=C/c2c(C(=O)O)ccc3ccccc23)cc1	?	2.2µM*	-28%	.	2.6µM*	3.3µM*
O=S(=O)(c1ccccc1)c1nc(-c2ccccc2)oc1N1CCCC1	i	-18%	-11%	-22%	-1%	-8%
CCc1ccc(Nc2n[n+](-c3ccccc3)c(-c3ccc(N(CC)CC)cc3)s2)cc1	?	?	-62%	?	6.5µM*	9.2µM*
Cc1cccc(C(=O)OCC(=O)N(CC(C)C)c2c(N)n(Cc3ccccc3)c(=O)[nH]c2=O)c1O	i	6%	9%	4%	?	-20%
COc1cccc(NC(=O)CN(C)C(=O)c2ccc(NC(=O)CC3SC(N4CCCC4)=NC3=O)cc2)c1 (centres undefined)	i	0%	-7%	.	3%	-24%
CC(CNC(=O)c1cc(COc2ccc3ncccc3c2)on1)c1ccccc1 (centres undefined)	.	?	-28%	?	16µM*	12µM*
CCn1c(-c2cccs2)nc2ccccc21	i	-10%	29%	2%	-11%	-29%
SMILES	ATXN viability	TGFb inhibitor	HepG2 tox	ATXN2 expr inh	DT40 TDP1 CPT	TDP1 cell noCPT
Cc1ccc(Nc2nc3ccccc3c3nnc(C)n23)c(C)c1	.	-6%	-12%	.	12µM*	8.2µM*
Cc1nc(SCC(=O)N2CCCc3ccccc32)c2oc3ccccc3c2n1	i	-16%	-49%	-18%	16µM*	?
O=C(Nc1cccc(-c2cn3ccccc3n2)c1)c1cccc(Cl)c1	.	?	-101%	?	?	18µM*
O=C(COC(=O)Cc1ccc(S(=O)(=O)N2CCCCC2)s1)Nc1ccc2c(c1)OCO2	?	1%	-3%	2%	5%	3%
CC1CCN(S(=O)(=O)c2nnc(NC(=O)c3cccc(Br)c3)s2)CC1	.	4.5µM*	-37%	.	?	?
NCCCn1cnc2ccccc21	i	9%	9%	3%	-2%	3%
COc1cccc2sc(N3CCN(C(=O)c4ccco4)CC3)nc12	i	-8%	-8%	6%	-15%	?
Oc1ccc(/C=N/N(Cc2ccccc2)c2ccccc2)c(O)c1O	i	-23%	-1%	-35%	26µM*	18µM*
O=C(NCCN1CCc2ccccc2C1)Nc1ccc([N+](=O)[O-])cc1	i	?	-37%	.	?	23µM*
Cc1ccc(NC(=O)CCSc2nc(-c3ccc4c(c3)OCO4)cc(C(F)(F)F)n2)c(C)c1	i	0%	-60%	-4%	.	.
COC(=O)[C@H](CC(C)C)NS(=O)(=O)NC(=O)OC(C)(C)C	.	8%	4%	.	-15%	0%
Cc1ccc(C(=O)NC2CCN(S(=O)(=O)c3ccc(F)cc3)CC2)cc1	i	0%	19%	-46%	-16%	8%
CC(C)CC1Nc2ncnc(N3CCN(c4ccccn4)CC3)c2N(Cc2ccc(Cl)cc2)C1=O (centres undefined)	?	?	-3%	-18%	?	23µM*
C=C1CC[C@H](O)C/C1=C/C=C1\CCC[C@]2(C)[C@H]1CC[C@H]2[C@@H](C)CCCC(C)C	i	.	.	.	.	.
CC(C)Cn1c(=O)c(C(=O)Nc2ccncc2)c(O)c2ccccc21	i	-30%	-18%	?	2.9µM*	4.1µM*
